According to PubChem BioAssay (NCATS):
Calls of active or inactive are those of the source. The call rests on the fitted dose curve; in most records, active means well fitted curve in the direction sought with a large enough effect; inconclusive means small, poorly fitted or top-dose-only effect, or effect the other way, or another doubt; inactive means no such curve, though single readings can be large or run the other way.

Assay: qHTS for inhibitors of adenylyl cyclases using a fission yeast platform: a pilot screen against the NCATS LOPAC library (AID 1347410)
Conditions: S. pombe CHP2027, fbp1-GFP fluorescence, 18 h, yeast expressing mammalian AC9 and human GNAS; series mostly up to 57.5 µM
Description: PI: Charles S. Hoffman Ph.D
Boston College, 140 Commonwealth Ave., Chestnut Hill, MA
Assay Development and Screening Technology Laboratory (ADST)
National Center for Advancing Translational Sciences (NCATS), Rockville, MD
National Institute of Health (NIH), Bethesda, Maryland
The fission yeast Schizosaccharomyces pombe uses a cAMP signaling pathway to link glucose-sensing to Protein Kinase A activity in order to regulate cell growth, sexual development, gluconeogenesis, and exit from stationary phase. Here, we describe the successful functional expression of all ten mammalian adenylyl cyclase (AC) genes, along with the human GNAS G-alpha gene in this organism. By measuring expression of a PKA-repressed fbp1-GFP reporter together with direct measurements of intracellular cAMP levels, one can detect both basal AC activity from all ten AC genes as well as GNAS-stimulated activity from eight of the nine transmembrane ACs (tmACs; AC2-AC9).
Further confirmation and validation of active compounds lead to the identification of diphenyleneiodonium chloride (DPI) as an inhibitor of basal AC activity. This fluorescence based fbp1-GFP-GNAS screening technology could facilitate the development of therapeutic compounds that target GNAS or the ACs, an area in which there is significant unmet need.
The gain-of-signal output is not substantially affected by cytotoxic compounds within the library.
Getz RA, et al., A fission yeast platform for heterologous expression of mammalian adenylyl cyclases and high throughput screening, Cellular Signaling, 2019, 60: 114-121. doi.org/10.1016/j.cellsig.2019.04.010.
PROTOCOL TABLE (as described by Inglese J, Shamu CE and Guy RK. 2007)
SEQUENCE No. (e.g., 1, 2, 3, etc.); […] (e.g., Cells, Incubation, Reagent, etc.); VALUE; DESCRIPTION.
1; Dispense growth medium; 2 uL; black, clear bottom, low base, 1536-well Aurora assay plate.
2; Compounds and control; 23 nL; Kalypsis pin tool (Wako USA) equipped with a 1536-well pin head to transfer to the assay plates.
3; Dispense yeast cells; 2 uL; CHP2027 cells.
4; Incubation; 18 hours (dark at 30C); Non-humidified microbial incubator.
5; Detector; 425V; Fluorescence; laser scanning cytometry.
NOTES (numbers refer to Sequence numbers above)
1. S. pombe growth medium EMM containing histidine, lysine, and uracil was initially dispensed into the assay plate to avoid yeast contamination using a Multidrop Combi dispenser (Thermo Fisher Scientific).
2. 10 mM stock solution of DPI (Sigma-Aldrich D2926) dissolved in DMSO was used as a 16-point dose response positive control, while 1.11 mM DPI stock solution was used as a single point max response positive control. Solvent DMSO was used as the negative control. Control DPI was transferred as a single-dose (column 3; rows 1-32; 1.11 mM stock), and multi-dose (column 4; rows 1-32; 10mM stock; 1:1.5 dilution; 16pnt titration) positive controls. Vehicle control DMSO was pinned into column 1-2, rows 1-32. Lopac compounds were pinned into columns 5-48 resulting to a final concentration range 57 µM to 78.4 nMControl DPI stock (10 mM) was prepared by dissolving 10 mg in 3.18 mL DMSO; while 1.11 mM DPI stock was prepared by mixing 100 uL of 10 mM DPI with 800 uL DMSO. To create the control plates, we initially start with a 384-well compound working plate. With a repeater pipette, (a.) 16 uL/well of 1.11 mM DPI was added to column 3; (b.) 16 uL/well of DMSO was added into rows 2-16 of column 4; (c.) 50 uL/well of DPI added to rows 1 and 2 of column 4; (d.) 32 uL serial dilution (two-thirds-fold) from rows 2 to 16 of column 4 with manual pipette. From the 384-well compound working plate, 7 uL of respective control compound was transferred to respective columns of the 1536-well compound plate using a multichannel pipette.
3. S. pombe CHP2027 (AC9-GNAS-PDE4D2) expressing fbp1-GFP cells were grown at 30C in EMM medium containing histidine, lysine, and uracil. […]

With `COC(=O)C(C)(N)Cc1ccc(O)cc1` (stereo not given) as the molecule, how does the outcome read?
Its outcome is “inactive”.

With `Cc1cccc(C)c1OCC(N)C(C)C` (stereo not given) as the molecule, how does the outcome read?
Its outcome is “inactive”.

Which outcome does the source give for `CCCCCCN(CCCCCC)C(=O)Cc1c(-c2ccc(F)cc2)[nH]c2ccccc12` here?
The outcome was “inactive”.

For `O=C(O)c1ccccc1Nc1cccc(OCc2ccc3ccccc3n2)c1`, which outcome is on record?
The outcome was “inactive”.

For `CNc1ncnc2c1ncn2[C@H]1C[C@H](OP(=O)(O)O)[C@@H](COP(=O)(O)O)O1`, which outcome is on record?
Its outcome is “inactive”.

For `C=C1C(=O)O[C@@H]2[C@H]3O[C@]3(C)CCC=C(C)CC[C@@H]12`, which outcome is on record?
Its outcome is “inactive”.

For `CCn1c(=O)[nH]c2cc(Cl)c(Cl)cc21`, which outcome is on record?
The outcome was “inactive”.

With `O=C(O)c1ccccc1Nc1ccccc1` as the molecule, how does the outcome read?
The outcome was “inactive”.

Which outcome does the source give for `N[C@H]1CONC1=O` here?
The outcome was “inactive”.

With `NC1(C(=O)O)CC1` as the molecule, how does the outcome read?
Its outcome is “inactive”.

Which outcome does the source give for `CCCc1c(-c2ccc(O)cc2)nn(-c2ccc(O)cc2)c1-c1ccc(O)cc1` here?
Its outcome is “inactive”.

For `NC1CONC1=O` (stereo not given), which outcome is on record?
Its outcome is “inactive”.

For `O=C1OC(=O)C2C3CCC(O3)C12` (stereo not given), which outcome is on record?
Its outcome is “inactive”.

With `O=C(O)C1=CCNCC1` as the molecule, how does the outcome read?
Its outcome is “inactive”.

With `C[C@H]1CC2C3CCC4=CC(=O)C=C[C@]4(C)[C@@]3(Cl)[C@@H](O)C[C@]2(C)[C@@]1(O)C(=O)CO` (stereo not given in full) as the molecule, how does the outcome read?
Its outcome is “inactive”.

With `c1ccc2nc(C3=NCCN3)ccc2c1` as the molecule, how does the outcome read?
Its outcome is “inactive”.

For `C[C@](Cc1ccc(O)c(O)c1)(NN)C(=O)O`, which outcome is on record?
The outcome was “inactive”.

With `CCC1(O)CC2CN(CCc3c([nH]c4ccccc34)[C@@](C(=O)OC)(c3cc4c(cc3OC)N(C=O)C3[C@]45CCN4CC=C[C@@](CC)([C@@H](OC(C)=O)[C@]3(O)C(=O)OC)[C@H]45)C2)C1` (stereo not given in full) as the molecule, how does the outcome read?
The outcome was “inactive”.

For `CN1CCN(c2nc3cc(C(F)(F)F)ccc3n3cccc23)CC1`, which outcome is on record?
Its outcome is “inactive”.

Which outcome does the source give for `O=C(O)c1cccnc1C(=O)O` here?
The outcome was “inactive”.

With `NC(N)=[N+]1CCc2ccccc2C1` as the molecule, how does the outcome read?
Its outcome is “inactive”.

For `N[C@H](C(=O)O)c1cc(O)cc(O)c1`, which outcome is on record?
Its outcome is “inactive”.

Which outcome does the source give for `Cc1nc(N=Nc2cc(S(=O)(=O)O)c3cc([N+](=O)[O-])cc(S(=O)(=O)O)c3c2)c(COP(=O)(O)O)c(C=O)c1O` here?
The outcome was “inactive”.

For `Nc1nc2c(cnn2CCc2ccccc2)c2nc(-c3ccco3)nn12`, which outcome is on record?
The outcome was “inactive”.

With `CN1CCC2(CCN3CCc4c(oc5ccccc45)C3C2)N(C)C1=O` (stereo not given) as the molecule, how does the outcome read?
Its outcome is “inactive”.

For `CNc1cc(NS(=O)(=O)c2ccc(N)cc2)nc(NC)n1`, which outcome is on record?
Its outcome is “inactive”.

With `O=c1[nH]c(=O)c2nc3ccccc3nc2[nH]1` as the molecule, how does the outcome read?
Its outcome is “inactive”.

With `CC[N+](CC)(CC)CC(=O)Nc1c(C)cccc1C` as the molecule, how does the outcome read?
The outcome was “inactive”.

With `NCCCCN` as the molecule, how does the outcome read?
The outcome was “inactive”.

With `CN1Cc2sccc2C(c2ccc(O)c(O)c2)C1` (stereo not given) as the molecule, how does the outcome read?
The outcome was “inactive”.

Which outcome does the source give for `C=CCN1CCc2c(cc(O)c(O)c2Br)[C@@H](c2ccccc2)C1` here?
Its outcome is “inactive”.

For `Nc1nc2[nH]c(=O)cnc2c(=O)[nH]1`, which outcome is on record?
The outcome was “inactive”.

Which outcome does the source give for `CCCc1c(OCCCOc2ccc(OCC(=O)O)cc2)ccc(C(C)=O)c1O` here?
Its outcome is “inactive”.

For `O=[N+]([O-])c1cccc2c(Br)[nH]nc12`, which outcome is on record?
Its outcome is “inactive”.

With `CC(N)(C(=O)O)c1ccc(C(=O)O)cc1` (stereo not given) as the molecule, how does the outcome read?
The outcome was “inactive”.

With `C/C(=C\c1ccc(C(=O)O)cc1)c1ccc2c(c1)C(C)(C)CCC2(C)C` as the molecule, how does the outcome read?
Its outcome is “inactive”.

Which outcome does the source give for `O=c1[nH]ccc2c(O)cccc12` here?
Its outcome is “inactive”.

With `O=C(O)CCC(=O)N1CCCC1C(=O)O` (stereo not given) as the molecule, how does the outcome read?
Its outcome is “inactive”.

With `N[C@@H](CS(=O)O)C(=O)O` as the molecule, how does the outcome read?
The outcome was “inactive”.

With `NCCS(=O)O` as the molecule, how does the outcome read?
The outcome was “inactive”.
